APEX1 inh = qHTS Assay for Inhibitors of the Human Apurinic/apyrimidinic Endonuclease 1 (APE1) | DNA repair nuclease/redox regulator APEX1 (Homo sapiens), P27695 | recombinant APE1, TAMRA/BHQ-2 abasic DNA cleavage fluorescence | Potency, µM (top dose mostly 65.8 µM), without a hit: top-dose activity change, negative = inhibition, actives largely listed as inhibitors | actives 0.35% (n = 350,000) | AID 2517, 2012;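 also: plate controls were vehicle for no effect and reference inhibitor for full effect; nearly all actives have a fitted effect of over 55% in size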
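APE1 at 0.75 nM final was preincubated with compound 15 min at room temperature, then 50 nM double-stranded THF abasic-site substrate (5'-TAMRA/3'-BHQ-2) was added. Fluorescence (ex 525/em 598 nm) was read kinetically; third-minus-first read gave activity.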
RECQ1 inh-1 = qHTS Assay for Inhibitors of RecQ-Like Dna Helicase 1 (RECQ1); Potency, µM (titrated, usually from 57.3 µM), for the others: at the top dose activity, negative = inhibition, usual class: inhibitors; actives 0.54% (n = 240,000); RECQ1 DNA unwinding, red fluorescence kinetic read; ATP-dependent DNA helicase Q1 (Homo sapiens), P46063; AID 2549, 2010;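 also: plate controls were vehicle for no effect and no enzyme for full effect; nearly all actives have a fitted effect of over 30% in size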
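50 nM RECQ1T1 preincubated 15 min with compound in Tris pH 8.0 buffer with MgCl2, DTT, Tween-20 and 2.5 ug/ml poly(dI-dC); started with 200 nM TAMRA/BHQ-2 forked duplex and 2 mM ATP. Unwinding read as fluorescence (525/598 nm), two reads 2 h apart.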
TDP1 block = qHTS Assay for Inhibitors of Tyrosyl-DNA Phosphodiesterase (TDP1); Potency, µM (series often up to 130 µM), for the others: at the highest dose activity change, negative = inhibition, usual class: inhibitors; AID 485290, 2010; Tyrosyl-DNA phosphodiesterase 1 (Homo sapiens), Q9NUW8; recombinant TDP1, AlphaScreen DNA substrate cleavage; actives 0.28% (n = 350,000); also: nearly all actives have a fitted effect of over 40% in size
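Enzyme-compound mixtures sat 15 min at room temperature, followed by a 5 min reaction with 15 nM final substrate and 10 min with AlphaScreen beads. Recombinant human Tdp1 was used at 1 nM final.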
BLM helicase inh = qHTS Assay for Inhibitors of Bloom's syndrome helicase (BLM); RecQ-like DNA helicase BLM (Homo sapiens), P54132; recombinant BLM DNA unwinding, fluorescence dequenching; Potency, µM (doses to about 56.1 µM), for the others: at the top dose activity change, negative = inhibition, usual class: inhibitors; actives 0.2% (n = 350,000); AID 2528, 2010;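 also: plate controls were vehicle for no effect and no enzyme for full effect; nearly all actives have a fitted effect of over 35% in size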
JMJD2E inh = qHTS Assay for Inhibitors of Human Jumonji Domain Containing 2E (JMJD2E); Lysine-specific demethylase 4E (Homo sapiens), B2RXH2; JMJD2E catalytic domain, FDH-coupled NADH fluorescence (FDH is formaldehyde dehydrogenase); Potency, µM (series often up to 57.1 µM), inactives show at the highest dose activity change, negative = inhibition, hits mostly inhibitors; actives 1.6% (n = 230,000); active = well fitted inhibition curve with a large enough effect, not every such curve was filed as active; inconclusive = small, poorly fitted or top-dose-only effect, or another doubt; inactive = no such curve, though single readings can be large or run the other way;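 also: 0% = wells with enzyme and -100% = buffer wells without enzyme; nearly all actives have a fitted effect of over 50% in size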
KAT2A inh = qHTS Assay for Inhibitors of GCN5L2 | GCN5L2 HAT assay, ThioGlo1 CoA-SH fluorescence | Histone acetyltransferase KAT2A (Homo sapiens), Q92830 | AID 504327, 2011 | Potency, µM (top dose mostly 58.9 µM), inactives show top-dose activity change, negative = inhibition, most hits filed as inhibitors | actives 0.21% (n = 390,000)
Target sequence (Q92830 whole entry, looked up): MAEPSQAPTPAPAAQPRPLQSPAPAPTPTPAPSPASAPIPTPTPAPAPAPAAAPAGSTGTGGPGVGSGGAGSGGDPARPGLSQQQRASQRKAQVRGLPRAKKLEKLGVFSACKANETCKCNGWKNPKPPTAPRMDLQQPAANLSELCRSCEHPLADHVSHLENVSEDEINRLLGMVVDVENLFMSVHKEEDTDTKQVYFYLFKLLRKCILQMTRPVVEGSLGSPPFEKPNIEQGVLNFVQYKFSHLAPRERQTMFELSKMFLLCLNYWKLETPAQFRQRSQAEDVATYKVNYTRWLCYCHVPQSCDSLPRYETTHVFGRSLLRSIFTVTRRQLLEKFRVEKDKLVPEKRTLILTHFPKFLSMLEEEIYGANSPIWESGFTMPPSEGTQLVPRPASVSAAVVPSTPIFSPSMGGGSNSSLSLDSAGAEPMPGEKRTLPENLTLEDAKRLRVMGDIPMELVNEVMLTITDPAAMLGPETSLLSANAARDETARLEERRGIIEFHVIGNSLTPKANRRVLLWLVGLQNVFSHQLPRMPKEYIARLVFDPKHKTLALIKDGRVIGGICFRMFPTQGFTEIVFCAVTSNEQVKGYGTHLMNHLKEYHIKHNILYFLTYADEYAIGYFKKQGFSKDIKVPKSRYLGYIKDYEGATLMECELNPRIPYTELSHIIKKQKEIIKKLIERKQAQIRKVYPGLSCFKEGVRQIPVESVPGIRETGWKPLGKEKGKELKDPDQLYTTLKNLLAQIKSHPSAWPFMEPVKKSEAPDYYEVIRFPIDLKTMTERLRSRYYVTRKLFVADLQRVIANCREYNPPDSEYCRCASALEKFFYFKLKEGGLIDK
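Free CoA generated was detected with ThioGlo1 (50uM) fluorescence at Ex340nm/Em540nm, read immediately and after 20 min at room temperature. Enzyme, 20 nM in HEPES pH 7.5 buffer, saw compounds 15 min before adding 75uM H3(1-25) peptide and 70uM acetyl-CoA.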
RECQ1 conf = Confirmation qHTS Assay for Inhibitors of RecQ-Like Dna Helicase 1 (RECQ1) | Potency, µM (doses to about 229 µM), inactives show top-dose activity change, negative = inhibition, hits mostly inhibitors | AID 2708, 2010 | shares compounds with RECQ1 inh-1 | RECQ1 helicase DNA unwinding, fluorescence | actives 28% (n = 610); also: nearly all actives have a fitted effect of over 45% in size
RECQ1 ADP FP = Counterscreen for RECQ1 Inhibitors: ADP Fluorescence Polarization Displacement Assay; shares compounds with RECQ1 inh-1; ADP fluorescence polarization displacement counterscreen; Potency, µM (series often up to 228 µM), inactives show at the highest dose activity change, negative = inhibition, most hits filed as inhibitors; actives 27% (n = 530); AID 2711, 2010; also: nearly all actives have a fitted effect of over 45% in size
RECQ1 inh-2 = Confirmation qHTS Assay for Inhibitors of RecQ-Like Dna Helicase 1 (RECQ1) - Round 2 Cherry Picks | shares compounds with RECQ1 inh-1 | AID 504841, 2011 | Potency, µM (series often up to 119 µM), for inactives: at the highest dose activity, negative = inhibition, actives largely listed as inhibitors | actives 15% (n = 1,100) | recombinant RECQ1 DNA unwinding, red fluorescence; also: nearly all actives have a fitted effect of over 50% in size
Numbers without * were called inactive; i = inactive; ? = inconclusive; / = no result shown; [ ] = dose if it differs, or a comment. Shown is part of a subset that was picked to be rich in hits. Unless noted, calls follow the shape of the dose curve; as a rule, active = well fitted curve in the direction sought with a large enough effect; inconclusive = small, poorly fitted or top-dose-only effect, or another doubt; inactive = no such curve, though single readings can be large; an effect the other way counts as inactive or inconclusive. Unless noted, % is scaled to controls: 0 for no effect and ±100 for the full control effect; potency is read from the fitted curve at half-maximal effect.

SMILES	APEX1 inh	RECQ1 inh-1	TDP1 block	BLM helicase inh	JMJD2E inh	KAT2A inh	RECQ1 conf	RECQ1 ADP FP	RECQ1 inh-2
Cc1ccc(NC(=O)CN2C(=O)S/C(=C\c3ccc(C(=O)O)cc3)C2=O)cc1	?	/	/	-8.8%	/	-8.4%	/	/	/
Cc1ccc(CCNC(=O)CCCn2c(=O)c3ccccc3n(CC(=O)Nc3cc(Cl)ccc3C)c2=O)cc1	/	/	-1.8%	-2.6%	/	-2.5%	/	/	/
COc1ccc(-c2sc(N)nc2-c2ccccc2)cc1	/	/	3.1%	/	/	/	/	/	/
CNc1ccc(/C=C(\CCC(=O)O)c2nc3ccccc3s2)cc1[N+](=O)[O-]	35.5µM*	35.5µM*	-8.5%	-29.3%	2.7%	-4.0%	/	/	31.6µM*
CCn1c(SCC(=O)c2cc(C)n(CC3CCCO3)c2C)nc2ccccc21 (stereo unspecified)	-6.1%	39.8µM*	6.3%	-16.6%	-18.4%	2.0%	/	/	-6.5%
O=C(O)CSc1nnc(Cc2ccccc2)n1Cc1ccccc1	0.4%	1.2%	4.7%	1.4%	-4.5%	-2.2%	12.3%	9.1%	/
O=C1C=C(O)C(n2cncn2)C(c2ccc3c(c2)OCO3)C1 (stereo unspecified)	-8.0%	?	4.8%	-6.2%	-7.5%	-12.1%	/	/	-19.9%
COc1cccc(CN2C(=O)c3ccccc3NC2c2ccc(OC)c(COc3ccc(NC(C)=O)cc3)c2)c1 (stereo unspecified)	/	/	1.4%	/	/	/	/	/	/
CC1CCCCC1NC(=O)COC(=O)c1c2c(nc3ccccc13)/C(=C/c1ccco1)CC2 (stereo unspecified)	?	12.6µM*	-2.4%	?	15.8µM*	?	1.0%[114 µM]	/	?
Cc1cc(C)cc(SCc2noc(C(=O)NCC3CCCO3)c2C(=O)O)c1 (stereo unspecified)	-10.8%	-8.2%	2.1%	-2.2%	-3.7%	-2.2%	10.1%	?	/
c1csc(CNc2ccc(N3CCOCC3)cc2)c1	33.0%	/	/	/	/	/	/	/	/
O=S(=O)(c1ccccc1)n1c(C(O)c2ccccn2)cc2ccccc21 (stereo unspecified)	0.0%	?	1.2%	-1.6%	-3.5%	-2.8%	/	/	-12.9%
CC1=Nc2cc(C(=O)O)ccc2Sc2ccc(Br)cc21	?	0.316µM*	2.6%	-5.5%	3.7%	-22.8%	100µM*	19.9%[91.9 µM]	-8.4%
Cc1ccc(NS(=O)(=O)c2ccc3c(ccn3C)c2)cc1C	/	/	0.1%	/	/	/	/	/	/
Cc1ccc(C(=O)c2c(C)oc3c2C(=O)C(=O)c2ccccc2-3)cc1	-4.7%	?	10.3%	-6.6%	5.9%	-5.4%	/	/	56.2µM*
COc1ccc2nc(-c3ccco3)c(-c3ccco3)nc2c1	8.91µM*	?	/	12.6µM*	?	-18.2%	/	/	2.4%
COc1ccc(Cl)cc1C(=O)Nc1cccc(-c2ccc3nncn3n2)c1	?	?	/	-12.2%	14.1µM*	-29.0%	/	/	?
C/C=C1\COC(C(=O)NCc2ccccn2)(C(F)(F)F)C=C1C=C(C)C (stereo unspecified)	-5.7%	i	5.0%	-5.6%	/	/	/	/	/
O=c1[nH]c(=O)n([C@H]2C[C@@H](O)[C@@H](CO)O2)cc1C=CBr	/	/	/	/	/	-2.2%	/	/	/
CN(C)C(=O)CSc1ncnc2scc(-c3ccccc3)c12	7.7%	?	1.2%	8.8%	-10.7%	-1.9%	/	/	-7.1%
COc1ccc(C2Nc3ccc(Cl)cc3C(=O)N2Cc2ccccc2)cc1COc1ccc(NC(C)=O)cc1 (stereo unspecified)	/	/	-13.6%	/	/	/	/	/	/
COC(=O)c1cc2sccc2n1Cc1nc(-c2ccc(OC)cc2)oc1C	18.1%	i	3.9%	-7.9%	?	?	/	/	/
Cc1ccc(S(=O)(=O)N(CC(=O)Nc2cccc(N(C)S(C)(=O)=O)c2)c2ccc(Cl)c(Cl)c2)cc1	-2.9%	7.08µM*	2.1%	-11.6%	2.0%	-9.3%	?	5.6%[91.9 µM]	-9.1%
COc1cccc(Nc2nc(N)c([N+](=O)[O-])c(NCc3ccccc3)n2)c1	-3.3%	?	7.1%	?	-1.5%	-8.6%	/	/	50.1µM*
COc1ccc(CNC(=O)COC(=O)c2cc(C)nc3ccccc23)cc1	-19.7%	/	1.6%	/	/	0.2%	/	/	/
SMILES	APEX1 inh	RECQ1 inh-1	TDP1 block	BLM helicase inh	JMJD2E inh	KAT2A inh	RECQ1 conf	RECQ1 ADP FP	RECQ1 inh-2
CC(=O)Nc1ccc(NC(=O)C(OC(=O)c2ccccc2)C(OC(=O)c2ccccc2)C(=O)O)cc1 (stereo unspecified)	2.1%	-4.8%	0.0%	-3.2%	4.6%	10.4%	16.7%	?	/
Clc1ccccc1-c1nnc2sc(C3COc4ccccc4O3)nn12 (stereo unspecified)	4.8%	4.47µM*	2.1%	-8.4%	6.9%	?	-12.9%[114 µM]	?	-19.1%
COC(=O)c1c(NC(=O)COC(=O)[C@@H](NS(=O)(=O)c2cccc(Cl)c2)C(C)C)sc2c1CCC2	-10.3%	i	8.1%	-5.5%	?	-6.0%	/	/	/
COc1ccc(-n2c(O)c(/C=N/NS(=O)(=O)c3cc(C)ccc3C)c3ccccc3c2=O)cc1OC	?	14.1µM*	9.1%	-16.5%	?	-8.3%	/	/	50.1µM*
COc1cccc(S(=O)(=O)N2CCN(c3nc(-c4cccs4)nc4ccccc34)CC2)c1	/	/	0.3%	/	/	/	/	/	/
N#CC(C#N)=C1C=C2C=C(N3CCOCC3)CCC2CC1 (stereo unspecified)	-9.2%	i	-2.4%	-22.3%	-3.0%	2.4%	/	/	/

Screens as filed in PubChem.
